Assay outcomes from PubChem.
Rab9 prom act = Rab9 promoter activation | Huh7 Rab9 promoter-luciferase reporter, luminescence, 24 h | 2.8% of 320,000 active | Potency, µM (highest dose often 9.22 µM), for inactives: at the top dose activation, negative = inhibition, most hits filed as activators | AID 485297; further: % of control where 0% means no effect; nearly all actives have a fitted effect of over 60% in size
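Huh7 cells stably carrying a Rab9 promoter-luciferase reporter, 1500 cells per well in OP-MEM I with 10% FBS, treated with compound 24 hours at 37C. Luciferase activity read by luminescence after 10 minutes with Amplite reagent.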
FLuc modulator = counter-screen for miR-21 project: firefly luciferase inhibitors or activators. P08659. purified FLuc, Km substrates, luminescence inhibition. Potency, µM (series often up to 57.5 µM), without a hit: at the highest dose activity change, negative = inhibition, hits mostly inhibitors. 6.9% of 360,000 active;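 further: plate controls were vehicle for no effect and reference inhibitor for full effect; nearly all actives have a fitted effect of over 55% in size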
Target sequence (P08659 whole entry, looked up): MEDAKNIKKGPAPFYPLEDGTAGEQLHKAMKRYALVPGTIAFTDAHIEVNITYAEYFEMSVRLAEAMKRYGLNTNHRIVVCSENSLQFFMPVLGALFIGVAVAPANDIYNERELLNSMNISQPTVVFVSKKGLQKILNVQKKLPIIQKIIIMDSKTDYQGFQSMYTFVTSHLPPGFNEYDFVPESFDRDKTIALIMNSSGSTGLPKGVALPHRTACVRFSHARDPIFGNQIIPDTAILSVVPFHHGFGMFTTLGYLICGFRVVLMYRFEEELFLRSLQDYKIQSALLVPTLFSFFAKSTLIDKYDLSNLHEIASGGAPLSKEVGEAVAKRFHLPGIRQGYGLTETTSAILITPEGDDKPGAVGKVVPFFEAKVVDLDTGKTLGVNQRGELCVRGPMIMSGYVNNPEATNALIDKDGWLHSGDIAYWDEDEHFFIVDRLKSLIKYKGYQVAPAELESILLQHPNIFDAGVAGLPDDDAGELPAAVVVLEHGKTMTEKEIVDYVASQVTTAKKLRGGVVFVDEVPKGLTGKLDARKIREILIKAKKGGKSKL
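Purified P. pyralis luciferase, 10 nM final, with Km-level 10 uM D-luciferin and 10 uM ATP in 50 mM Tris acetate pH 7.5, 10 mM Mg acetate, 0.01% Tween-20, 0.05% BSA; 6-point qHTS titration about 60 µM downward; luminescence read.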
ELG1 genotox = genotoxicity induction in ELG1-luciferase HEK293T cells. Potency, µM (top dose mostly 46 µM), inactives show at the highest dose activity change, positive = activation, actives largely listed as activators. 1.3% of 330,000 active. HEK293T ELG1-luciferase reporter, luminescence, 16 h; further: % of control where 0% means no effect; nearly all actives have a fitted effect of over 60% in size
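ELG1-luciferase HEK293T cells, 2,000/well; compound pinned in; 16 hr, 37 °C, 5% CO2; ONE-Glo, 30 min RT; luminescence on CCD imager.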
ELG1 DNA repair = blocks ELG1-dependent DNA repair in HEK293T cells | AID 504467 | Potency, µM (highest dose often 46.1 µM), inactives show top-dose activity change, negative = inhibition, actives largely listed as inhibitors | 2.3% of 330,000 active | HEK293T ELG1-luciferase reporter, luminescence, 16 h; DNA damage induced by 5-fluorouridine; further: on the % scale 0 is the no-effect control and ±100 the full control effect; nearly all actives have a fitted effect of over 55% in size
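Reporter activity after DNA damage by 5-fluorouridine is monitored. Compound-treated cells incubate 16 hr at 37 °C, then ONE-Glo is added for 30 min before luminescence reading.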
SMN2 splice up = enhancers of SMN2 splice variant expression | HEK293 SMN2-luciferase splicing reporter, luminescence, 30-36 h | Potency, µM (series often up to 46.1 µM), without a hit: at the highest dose activity change, positive = activation, actives largely listed as activators | 2.8% of 210,000 active | AID 1458; further: % of control where 0% means no effect; nearly all actives have a fitted effect of over 55% in size
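HEK293 cells carry an SMN2 minigene-luciferase reporter in which exon 7 inclusion puts luciferase in frame. Cells were seeded at 2000 cells/well, attached for 10-12 hours, then exposed to compounds for 30-36 hours at 37C before ONE-Glo luminescence.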
NPC1 promoter act = NPC1 promoter activation | Potency, µM (series often up to 9.22 µM), for the others: at the top dose activation, most hits filed as activators | Huh7 NPC1 promoter luciferase reporter, 24 h | AID 485313 | 2.4% of 320,000 active; further: % of control where 0% means no effect; nearly all actives have a fitted effect of over 60% in size
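Luminescence read-out of NPC1 promoter-driven luciferase in stably transfected Huh7 cells; compounds delivered in DMSO and left 24 h at 37C, 5% CO2, qHTS titration format.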
Numbers without * were called inactive; [ ] = remark or other dose. In the library only some 9.4% were active in any assay of this set; here they are far more common. The call rests on the fitted dose curve; in most records, active means well fitted curve in the direction sought with a large enough effect; inconclusive means small, poorly fitted or top-dose-only effect, or another doubt; inactive means no such curve, though single readings can be large; an effect the other way counts as inactive or inconclusive. Potency means the concentration at half of the fitted maximal effect.

Screening c1ccc2c(CSc3nnc(-c4ccncc4)o3)cccc2c1 returned Rab9 prom act -1%, FLuc modulator -12%, ELG1 genotox -1%, ELG1 DNA repair 7%, SMN2 splice up -28% and NPC1 promoter act -5%.
Screening O=C(N/N=C/c1ccccc1F)NC12CC3CC(CC(C3)C1)C2 returned Rab9 prom act 9%[1.84 µM], FLuc modulator inconclusive, ELG1 genotox 16%, ELG1 DNA repair inconclusive and NPC1 promoter act inconclusive.
Screening Cc1ccc2oc(C(=O)Nc3nnc(CC(C)C)s3)cc(=O)c2c1 returned FLuc modulator inconclusive and SMN2 splice up 11%.
Screening CCOC(=O)c1csc(NC(C)=O)n1 returned Rab9 prom act 4%, FLuc modulator 0%, ELG1 genotox 7%, ELG1 DNA repair inconclusive, SMN2 splice up 28% and NPC1 promoter act 14%.
For C=C(C)COc1ccc(-c2[nH]ncc2-c2ccc(OC)c(OC)c2)c(O)c1 the results were Rab9 prom act -38%, FLuc modulator -5%, ELG1 genotox -5%, ELG1 DNA repair 21µM*, SMN2 splice up -51% and NPC1 promoter act -31%.
`CCc1ccc(-c2[nH]nc3nc(-c4cc(OC)ccc4OC)cc(C(=O)O)c23)cc1` gave FLuc modulator 1.9µM*.
COc1ccc2nc(/N=C/c3cccc(OC)c3O)sc2c1 was read as Rab9 prom act inconclusive, FLuc modulator 0.95µM*, ELG1 genotox inconclusive, ELG1 DNA repair inconclusive and NPC1 promoter act 26%.
For CCCC(=O)Nc1cc(=O)n(C)c(=O)n1C the results were Rab9 prom act 4%, FLuc modulator 0%, ELG1 genotox 1%, ELG1 DNA repair 16%, SMN2 splice up -20% and NPC1 promoter act -1%.
CN(c1ccccc1)S(=O)(=O)c1ccc(NC(=O)c2ccc(-c3ccccc3)cc2)cc1 was read as Rab9 prom act -8%, FLuc modulator -5%, ELG1 genotox -4%, ELG1 DNA repair inconclusive and NPC1 promoter act -6%.
For O=C1COc2ccc(C(=O)COC(=O)c3ccco3)cc2N1 the results were Rab9 prom act -1%, FLuc modulator 12µM*, ELG1 genotox 1%, ELG1 DNA repair 9% and NPC1 promoter act 0%.
For CCOC(=O)c1ccc(N/C=C2/CCCC(C)C2=O)cc1 (stereo not drawn) the results were Rab9 prom act 2.5µM*, FLuc modulator 5.4µM*, ELG1 genotox 4.1µM*, ELG1 DNA repair inconclusive, SMN2 splice up inconclusive and NPC1 promoter act 3.2µM*.
Cc1ccc(NC(=O)Cn2c(=O)n(CC3CCC(C(=O)NC(C)C)CC3)c(=O)c3sccc32)cc1 (stereo not drawn) was read as FLuc modulator -2%.
`COc1ccc(/C(N)=N/OC(=O)Cc2cccs2)cc1OC` gave Rab9 prom act 6%, FLuc modulator 24µM*, ELG1 genotox 12%, ELG1 DNA repair inconclusive, SMN2 splice up 23% and NPC1 promoter act 11%.
For CN(CC(=O)Nc1ccccc1Br)C(=O)CCC1CCCC1 the results were Rab9 prom act inconclusive, FLuc modulator 19µM*, ELG1 genotox inconclusive, ELG1 DNA repair inconclusive and NPC1 promoter act inconclusive.
Screening O=C(NCc1ccco1)c1cc(-c2ccccc2)on1 returned Rab9 prom act 2.8µM*, FLuc modulator inconclusive, ELG1 genotox 18µM*, ELG1 DNA repair inconclusive, SMN2 splice up 13µM* and NPC1 promoter act inconclusive.
`O=C(COC(=O)c1c2c(nc3ccccc13)/C(=C/c1ccco1)CC2)NC1CCCC1` gave Rab9 prom act 27%, FLuc modulator 5.4µM*, ELG1 genotox -2%, ELG1 DNA repair inconclusive, SMN2 splice up 28% and NPC1 promoter act 19%.
